D1 agonist: Allosteric Agonists of the Human D1 Dopamine Receptor: qHTS. HEK293 T-REx D1 cells, calcium flux, agonist mode. activation, % at 2 µM. 1% of 360,000 active; note: 0% is about no effect
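Agonism was scored from calcium flux recorded over 180 s (1 read/s) after pintool compound addition, following a 10-cycle baseline. Cells were inducible force-coupled HEK293 TREx D1, plated overnight at 30 C and loaded with no-wash calcium dye.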
TRHR enhancer: qHTS for Small Molecule Agonists and Allosteric Enhancers of Human TRH Receptor: Primary Screen for Enhancers; Thyrotropin-releasing hormone receptor (Homo sapiens), P34981; TRHR cells, fluo-8 calcium fluorescence, EC20 TRH enhancement; enhancement, % at 2 µM; 0.66% of 360,000 active; AID 493056, 2011; in the data active = enhancement above about 30%; note: 0% is about no effect
Target sequence (P34981 whole entry, looked up): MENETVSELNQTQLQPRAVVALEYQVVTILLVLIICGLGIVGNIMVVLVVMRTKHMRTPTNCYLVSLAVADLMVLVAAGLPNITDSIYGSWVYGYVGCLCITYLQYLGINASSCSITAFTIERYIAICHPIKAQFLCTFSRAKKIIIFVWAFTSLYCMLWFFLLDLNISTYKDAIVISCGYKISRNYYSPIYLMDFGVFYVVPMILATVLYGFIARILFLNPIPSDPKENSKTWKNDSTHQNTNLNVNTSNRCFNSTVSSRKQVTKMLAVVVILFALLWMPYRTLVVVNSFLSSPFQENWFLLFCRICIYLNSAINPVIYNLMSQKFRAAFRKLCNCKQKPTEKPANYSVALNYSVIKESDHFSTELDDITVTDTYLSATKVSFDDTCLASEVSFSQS
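Enhancer read-out: after compound pinning and an initial kinetic agonist-mode read, an EC20 of TRH (10 nM final) was injected and fluo-8 calcium signal (Ex 480/Em 530) followed at 1 s/cycle for 100 cycles in TRHR-expressing cells.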
D1 potentiator: Potentiators of Human D1 Dopamine Receptor: qHTS. D(1A) dopamine receptor (Homo sapiens), P21728. potentiation, % at 10 µM. HEK293 TREx D1 cells, calcium flux, dopamine EC20 potentiation. 0.036% of 360,000 active; in the data active = potentiation above about 30%; note: 0% is about no effect
TRHR ag: qHTS for Small Molecule Agonists and Allosteric Enhancers of Human TRH Receptor: Primary Screen for Agonists | Thyrotropin-releasing hormone receptor (Homo sapiens), P34981 | TRHR cells, calcium flux fluo-8, FDSS agonist mode | activation, % at 2 µM | 0.18% of 360,000 active; note: 0% is about no effect
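Fluo-8-loaded TRHR cells; 10 s baseline, compound added, kinetic Ca2+ fluorescence read 1/s, agonist mode.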
D1 antagonist: Antagonist of Human D 1 Dopamine Receptor: qHTS; AID 504652, 2011; HEK293 TREx D1 cells, calcium flux, dopamine EC80; hits give low values; activity change, negative = inhibition, % at 10 µM; 3.2% of 360,000 active; in the data active = activity change below about -30%; note: % is set by controls: 0 for no effect and ±100 for the full control effect
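Antagonism measured as reduced calcium response to an EC80 dopamine addition following 180 s compound pre-read; cells were inducible HEK293 Trex D1 plated overnight at 30 C, read kinetically at 1 cycle/sec.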
* hit, by the source's call; ! = repeats disagree. Shown are actives, neighbours in structure and some others; about 4.7% of the full set was active somewhere. Cut-off read from the data, not from the text of the source, unless noted: active = activation above about 30%; inactive = the rest.

SMILES	D1 agonist	TRHR enhancer	D1 potentiator	TRHR ag	D1 antagonist
COc1cccc(NC(=O)N(Cc2cc3cc(C)cc(C)c3[nH]c2=O)CC2COCCO2)c1 (stereo not given)	-0.4	5.1	2.5	-1.3	-31.7*
Cc1nc(-c2ccc(NC(=O)c3ccco3)cc2)cs1	0.7	8.8	-1.3	0.6	-5.2
COc1ccccc1NC(=O)Cn1c2ccccc2c2nc3n(c(=O)c21)CCS3	1.7	7.1	-4.4	0.0	-44.3*
CCCCOc1ccc(C(=O)Nc2ccc3c(c2)CCCN3S(=O)(=O)c2ccc(C)cc2)cc1	1.0	1.6	-0.1	1.1	-10.4
COc1ccc(NC(=O)CCS(=O)(=O)c2cc3c4c(c2)CCN4C(=O)CC3)cc1OC	3.0	-2.2	-2.5	0.8	7.6
COc1cccc(NC(=S)N2CCc3cc(OC)c(OC)cc3C2)c1	2.5	0.6	-1.5	-0.3	-9.2
N#C/C(=N\Nc1ccccc1)C(N)=S	18.8	-3.8	-7.0	1.8	-27.1
COc1ccc(SCC(=O)c2cc(C)c(OC(=S)N(C)C)c(C)c2)cc1	4.1	-4.2	-3.4	-0.4	-35.2*
CC1=C(c2ccc(C)cc2)S(=O)(=O)N(CC(=O)O)C1=O	6.2	-0.8	4.3	0.7	-0.6
O=C(COc1ccc2ccc(=O)oc2c1)N1CC[C@@]2(O)CCCC[C@H]2C1	0.4	-3.2	-9.6	0.1	-49.1*
O=C1Nc2ccccc2C1(c1ccccc1)c1ccccc1	33.0*	-1.8	-5.5	-0.2	6.6
OC1CCC(NC(=S)Nc2ccc(SC(F)F)cc2)CC1 (stereo not given)	4.0	-3.0	-2.5	-0.1	-8.8
CCOC(=O)c1c(Nc2ccc(OC)cc2)nnc(-c2ccccc2)c1-c1ccccc1	0.3	-11.1	0.6	-0.5	9.3
COc1ccc(-n2nc3c(N4CCC(C(=O)NCc5ccccc5C)CC4)nnc(C)c3c2C)cc1	75.5*!	-14.0	12.5	-0.1	-2.5
CCCCNC(=O)N1CCC(CCC(=O)N(C)Cc2ccccc2)CC1	-2.4	-5.8	-7.0	-0.2	24.8
COCCNC(=O)CN(c1ccccc1OC)S(C)(=O)=O	2.9	-2.2	0.3	0.5	-30.2*
O=C(Nc1ccccc1)Nc1ccc(F)c([N+](=O)[O-])c1	29.5	-7.4	-10.7	2.6	-47.7*
Clc1ccccc1Cn1nnc(-c2cccs2)n1	20.3	-0.9	-8.4	-1.0	-15.6
Cc1ccc(C)c(CN2C(=O)c3ccccc3S(=O)c3ccc(C(=O)NCc4ccco4)cc32)c1 (stereo not given)	4.4	-12.8	1.1	1.3	-1.5
COc1ccc(/C=N/NC(=O)CNS(=O)(=O)c2ccccc2)cc1	0.3	6.4	-6.2	-0.3	-38.4*
O=C(O)c1ccc(/C=C2/SC(=S)N(Cc3ccccc3)C2=O)cc1	1.9	3.6	30.2*	0.1	2.0
NC(=O)C1CC(=O)N(c2ccc(OCc3ccc(Cl)cc3)cc2)C1 (stereo not given)	18.3	-2.2	-5.8	0.8	-39.0*
CC(C)(CC(=O)NCc1ccc(Cl)cc1Cl)CC1=NS(=O)(=O)c2ccccc2N1	21.4	-3.2	-4.7	0.1	-51.2*
CCCN1C(=O)S/C(=C\c2ccc(N3CCOCC3)o2)C1=O	34.1*	11.1	9.5	20.1	13.7
Cc1cc(-c2ccc(Cl)cc2Cl)c(C#N)c(=O)[nH]1	31.0*	2.7	0.5	-0.9	3.6
SMILES	D1 agonist	TRHR enhancer	D1 potentiator	TRHR ag	D1 antagonist
COc1ccc(C2N3CC4(C)CN2CC(c2ccccc2)(C3)C4=O)cc1OC (stereo not given)	0.3	0.0	1.4	0.5	10.5
O=C(Nc1ccccc1Cl)c1ccc(F)c(S(=O)(=O)NCc2ccc(Cl)c(Cl)c2)c1	1.3	1.6	0.8	0.9	-7.4
Cc1cc(C)c2c(C)nn(-c3ccccc3)c2n1	36.6*	-10.1	4.4	-1.2	1.4
Cc1ccc(OCC(=O)N(Cc2ccco2)Cc2ccco2)cc1C	2.4	-3.8	1.9	-1.1	6.2
Cc1cc(C)n(C(C)CC(=O)Nc2ccc(C)c(N(C)C)c2)n1 (stereo not given)	2.4	4.4	-3.1	0.4	-7.3
COc1ccccc1CNC(=O)CCc1c(C)nc2c(c(C)nn2-c2ccc(C)c(C)c2)c1C	-2.4	-3.4	-2.6	0.9	-72.8*
NNC(=O)CNC(c1ccccc1)c1cc(Br)ccc1NC(=O)CCN1CCOCC1 (stereo not given)	6.7	35.9*	3.8	-0.9	-0.5
Cc1ccc(-c2csc(-c3cc4c([nH]c3=O)CC(c3ccccc3)CC4=O)n2)cc1 (stereo not given)	5.0	15.8	0.6	2.1	3.1
CCOc1ccccc1NC(=O)COC(=O)Cc1ccsc1	2.9	-2.6	-2.6	-0.7	1.7
O=C(O)/C=C/c1ccc2noc(-c3ccccc3)c2c1	-0.2	32.3*	-1.8	0.6	5.0
O=C(CCSCc1ccc(Cl)cc1)N1CCN(c2ccccc2F)CC1	2.7	-2.3	-1.1	-0.1	-5.7
O=C(Nc1ccc(Cl)cc1)N1CCC(c2nc(-c3cccs3)no2)CC1	16.8	-13.8	-12.2	0.0	-45.6*
COc1ccc(CNCc2ccc3ccccc3c2)c(OC)c1	33.9*	10.0	-3.5	0.7	-20.4
Cc1ccsc1/C=N/NC(=O)c1cc(-c2ccncc2)nc2ccccc12	2.0	35.9*	-6.0	-0.6	-0.6
Cc1cccc(Cn2c(SCc3ccc(C(=O)NCc4cccs4)cc3)nc3cccnc32)c1	4.9	2.4	-2.2	1.2	11.6
Cc1cc2c(cc1S(=O)(=O)N(CCN(C)C)Cc1ccccc1)OCC(=O)N2	9.9	0.4	-3.3	0.6	-14.9
Cc1ccc(-n2nc(CO)c(C(=O)NCCC(C)C)n2)cc1C	2.4	-0.1	2.5	-1.3	-47.3*
CC(=O)NCC(=O)OCC(=O)Nc1ccc(C(C)=O)cc1	5.3	13.0	4.5	-0.8	-30.8*
CC(C)c1cnc2c(c1SCc1cccc(C(F)(F)F)c1)c(=O)n(C)c(=O)n2C	7.7	0.4	2.8	-0.5	4.1
Nc1sc2c(c1C(=O)c1ccccc1)CCCC2	1.4	-3.7	-1.4	-0.6	-65.8*
CC(C)(C)NCC(O)Cn1cc(C=O)c2ccccc21 (stereo not given)	2.4	2.0	4.5	1.7	12.7
CCc1cccc(NC(=O)Cn2cc(C(=O)c3ccncc3)c(=O)c3cc(C)c(C)cc32)c1	-0.4	-1.6	-1.9	0.0	24.1

High-throughput results: PubChem BioAssay, National Center for Advancing Translational Sciences (NCATS)
